The values that follow come from PubChem BioAssay (NCI).

The structures appear in SMILES notation. The panel holds about 83,000 compounds, 20% with a hit somewhere; the sample as a whole holds those more often.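 Each cell line was grown in a 96-well plate and treated with one concentration of compound for 48 hours. Values below 10 were considered active.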 Calls of active or inactive are those of the source.

For this assay, the system named is T-47D breast. Briefly: NCI-60 one-dose screen, 48 h (100 = growth as untreated, 0 = no growth, -100 = all killed). The following applies: 10 µM unless noted.
On to `Cn1ccnc1C(=O)/C=C/c1ccc(NC(=O)Nc2ccc(Cl)cc2)cc1`, for which the growth was 62.7% (inactive).

For `C#Cc1nc(C2=C(C)/C(=N/OCc3ccccc3)CC2)cs1`, the growth is 67.5% (inactive).

Regarding `COc1ccc(-n2c(SCC(=O)Nc3ccc(-c4nc5ccccc5[nH]4)cc3)nc3ccccc3c2=O)cc1`, the growth was -51.8% (active).

As for `COc1cc(OC)c(S(=O)(=O)NNC(=O)c2ccncc2)cc1C(=O)/C=C/c1ccc(C)cc1`, the growth was 72.7% (inactive).

Take `COC(=O)C(C)NS(=O)(=O)/N=C1\NC(=O)NC1=C(Cl)Cl` (stereo not drawn): the growth was 107% (inactive).

With `COc1ccc(C(=O)/C=C/c2ccc(Oc3nc(NCCO)nc(N4CCOCC4)n3)c(OC)c2)cc1`, the growth was 94.1% (inactive).

Consider `NS(=O)(=O)c1cccc(Nc2nc(SCC(=O)c3ccc(Br)cc3)nc3ccccc23)c1`, for which the growth was 31.9% (inactive).

As for `O=C(N/N=C/c1ccc([N+](=O)[O-])o1)c1[nH]c2ccc(Br)cc2c1-c1ccccc1`, the growth was 53.9% (inactive).

In the case of `O=C(N/N=C/c1cccs1)c1[nH]c2ccc(Br)cc2c1-c1ccccc1`, the growth is 68.4% (inactive).

Consider `COc1cc2cc(Oc3ccc(NC(=O)c4cccc(C(F)(F)F)c4)cc3)c(C)nc2cc1OCCN1CCCCC1`, for which the growth is -25.8% (active).

Regarding `Cc1sc2c(c1C)c(=O)nc1c(-c3nc(-c4ccc(F)cc4)no3)n[nH]n12`, the growth is 95.5% (inactive).

As to `N#Cc1nc(-c2ccccc2)oc1N1CC[C@@H](CO)C1`, the growth is 98.1% (inactive).

Consider `Cn1ccnc1C(=O)/C=C/c1ccc(NC(=O)Nc2ccc(F)cc2)cc1`, for which the growth is 42.8% (inactive).

Take `COc1ccc(NC2=C(Cl)C(=O)C(C)=C(C)C2=O)cc1OC`: the growth is 23.5% (inactive).

Consider `NS(=O)(=O)c1ccc(Nc2nc(Nc3ccccc3)nc(-n3nc(-c4ccccc4)cc3-c3ccccc3)n2)cc1`, for which the growth is 36.9% (inactive).

In the case of `C#Cc1nc(C2=C(C)C(O)/C(=N/O)C2)cs1` (stereo not drawn), the growth was 89.9% (inactive).

On to `Cc1ccc2c(n1)C(=O)C(Cl)=C(Nc1cccc(C(C)C)c1)C2=O`, for which the growth was 3.43% (active).

Take `CN1CCc2c(sc3ncnc(N/N=C/c4ccc(Cl)c(Cl)c4)c23)C1`: the growth was 90.4% (inactive).

For the molecule `O=C(CSc1nnc(-c2ccc3nc(-c4ccc(Cl)cc4)[nH]c3c2)o1)Nc1ccc(C(=O)/C=C/c2ccc(Cl)cc2)cc1`, the growth is 87.1% (inactive).

`O=C(N/N=C/c1ccc(Br)s1)c1[nH]c2ccc(Br)cc2c1-c1ccccc1`: the growth was 75.7% (inactive).

As for `C#Cc1nc(C2=C(C)C(O)CC2)cs1` (stereo not drawn), the growth was 92% (inactive).

On to `O=C(N/N=C/c1ccc[nH]1)c1[nH]c2ccc(Br)cc2c1-c1ccccc1`, for which the growth is 14.1% (inactive).

Take `COc1ccc(/C=N/NC(=O)c2[nH]c3ccc(Br)cc3c2-c2ccccc2)s1`: the growth is 73.2% (inactive).

For the molecule `C/C(=N\NC(N)=O)c1c(O)sc(=O)[nH]c1=O`, the growth is 105% (inactive).

In the case of `C#Cc1nc(C2=C(C)C(=O)/C(=N/OC(C)=O)C2)cs1`, the growth is 79.9% (inactive).

Regarding `Cn1ccnc1C(=O)/C=C/c1ccc(NC(=O)Nc2ccccc2)cc1`, the growth was 15.7% (inactive).

In the case of `COc1cc(/C=C/C(=O)c2cc(OC)c(OC)c(OC)c2)ccc1OCc1ccccc1`, the growth was 41.8% (inactive).

For `CC(O)C(NC(=O)C1CCCN1C(=O)CNC(=O)C1CC(=O)NCC(=O)NC(Cc2c[nH]c3ccccc23)C(=O)NC(Cc2ccc(O)cc2)C(=O)NCC(=O)NC(CO)C(=O)NC(CCC(N)=O)C(=O)NC(Cc2c[nH]c3ccccc23)C(=O)N1)C(=O)NCC(=O)NC(CCC(N)=O)C(=O)NC(CCCNC(=N)N)C(=O)NC(CC(=O)O)C(=O)O` (stereo not drawn), the growth was 106% (inactive).

`COc1cc(/C=C/C(=O)c2cc(OC)c(OC)c(OC)c2)ccc1OCc1ccc(F)cc1`: the growth was 38.3% (inactive).

Turning to `O=C(N/N=C/c1ccc([N+](=O)[O-])s1)c1[nH]c2ccc(Br)cc2c1-c1ccccc1`, the growth is 59.7% (inactive).

Take `N#Cc1c(-c2ccc(Cl)cc2)nc2c(-c3ccccc3)c(Nc3ccccc3)nn2c1N`: the growth was 52.9% (inactive).

As for `O=C(Oc1ccc2ccc(=O)oc2c1)c1ccc(Cl)cc1`, the growth was 105% (inactive).

Take `C#Cc1nc(C2=C(C)C(OC(=O)CCC(=O)O)CC2)cs1` (stereo not drawn): the growth is 98% (inactive).

Consider `C#Cc1nc(C2=C(C)C(=N\O)/C(=N/O)C2)cs1`, for which the growth was 82.6% (inactive).

Take `O=C(N/N=C/c1ccco1)c1[nH]c2ccc(Br)cc2c1-c1ccccc1`: the growth was 60.7% (inactive).

With `COC(=O)C(Cc1ccccc1)NS(=O)(=O)/N=C1\NC(=O)NC1=C(Cl)Cl` (stereo not drawn), the growth is 68.4% (inactive).

Consider `N#Cc1ccc(/C=N/NC(=O)c2[nH]c3ccc(Br)cc3c2-c2ccccc2)s1`, for which the growth was 58.8% (inactive).

Take `CCOc1ccc2nc(NC(=O)c3ccc(C(F)(F)F)cc3)sc2c1`: the growth is 97.7% (inactive).
